Compounds with a hit are over-represented: about 1.6% of the library has one in this group of screens.
PABP1 MLLE inh: inhibitors of PABP1 MLLE–PAM2 peptide binding, primary screen, biochemical, fluorescence polarization, FITC-PAM2, GST-MLLE; inhibition, % at 20 µM; Polyadenylate-binding protein 1 (Homo sapiens), P11940; AID 588489, 2011; hit rate 0.36% among 360,000; in the data active = inhibition above about 35%, passing the limit was not always enough
eIF4H FP inh: human eIF4H binding inhibitors, primary screen, translation initiation inhibitor project, biochemical, uHTS, fluorescence polarization. Eukaryotic translation initiation factor 4H (Homo sapiens), Q15056. eIF4H fluorescence polarization binding assay. inhibition, % at 35 µM. hit rate 0.94% among 290,000;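 also: calls also rest on retests at 20 µM and on dose response follow-up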
eIF4E 4G PPI: eIF4E–eIF4G protein interaction inhibitors, primary screen, biochemical, uHTS, TR-FRET, eIF4GI fragment; Eukaryotic translation initiation factor 4E (Mus musculus) + Eukaryotic translation …; TR-FRET eIF4E-eIF4GI(517-606) binding, 2 h; inhibition, % at 21.7 µM; hit rate 0.37% among 220,000;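 active = inhibition above about 30%, limit read from the data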
Target sequence (P63073 whole entry, looked up, the tested form may be a part): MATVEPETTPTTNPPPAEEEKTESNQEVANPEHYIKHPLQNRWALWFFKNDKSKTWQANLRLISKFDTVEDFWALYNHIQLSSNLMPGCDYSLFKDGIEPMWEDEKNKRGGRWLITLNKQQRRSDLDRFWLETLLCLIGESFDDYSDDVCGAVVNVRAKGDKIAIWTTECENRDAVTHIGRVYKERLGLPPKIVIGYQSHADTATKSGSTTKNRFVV
Target sequence (Q04637 whole entry, looked up, the tested form may be a part): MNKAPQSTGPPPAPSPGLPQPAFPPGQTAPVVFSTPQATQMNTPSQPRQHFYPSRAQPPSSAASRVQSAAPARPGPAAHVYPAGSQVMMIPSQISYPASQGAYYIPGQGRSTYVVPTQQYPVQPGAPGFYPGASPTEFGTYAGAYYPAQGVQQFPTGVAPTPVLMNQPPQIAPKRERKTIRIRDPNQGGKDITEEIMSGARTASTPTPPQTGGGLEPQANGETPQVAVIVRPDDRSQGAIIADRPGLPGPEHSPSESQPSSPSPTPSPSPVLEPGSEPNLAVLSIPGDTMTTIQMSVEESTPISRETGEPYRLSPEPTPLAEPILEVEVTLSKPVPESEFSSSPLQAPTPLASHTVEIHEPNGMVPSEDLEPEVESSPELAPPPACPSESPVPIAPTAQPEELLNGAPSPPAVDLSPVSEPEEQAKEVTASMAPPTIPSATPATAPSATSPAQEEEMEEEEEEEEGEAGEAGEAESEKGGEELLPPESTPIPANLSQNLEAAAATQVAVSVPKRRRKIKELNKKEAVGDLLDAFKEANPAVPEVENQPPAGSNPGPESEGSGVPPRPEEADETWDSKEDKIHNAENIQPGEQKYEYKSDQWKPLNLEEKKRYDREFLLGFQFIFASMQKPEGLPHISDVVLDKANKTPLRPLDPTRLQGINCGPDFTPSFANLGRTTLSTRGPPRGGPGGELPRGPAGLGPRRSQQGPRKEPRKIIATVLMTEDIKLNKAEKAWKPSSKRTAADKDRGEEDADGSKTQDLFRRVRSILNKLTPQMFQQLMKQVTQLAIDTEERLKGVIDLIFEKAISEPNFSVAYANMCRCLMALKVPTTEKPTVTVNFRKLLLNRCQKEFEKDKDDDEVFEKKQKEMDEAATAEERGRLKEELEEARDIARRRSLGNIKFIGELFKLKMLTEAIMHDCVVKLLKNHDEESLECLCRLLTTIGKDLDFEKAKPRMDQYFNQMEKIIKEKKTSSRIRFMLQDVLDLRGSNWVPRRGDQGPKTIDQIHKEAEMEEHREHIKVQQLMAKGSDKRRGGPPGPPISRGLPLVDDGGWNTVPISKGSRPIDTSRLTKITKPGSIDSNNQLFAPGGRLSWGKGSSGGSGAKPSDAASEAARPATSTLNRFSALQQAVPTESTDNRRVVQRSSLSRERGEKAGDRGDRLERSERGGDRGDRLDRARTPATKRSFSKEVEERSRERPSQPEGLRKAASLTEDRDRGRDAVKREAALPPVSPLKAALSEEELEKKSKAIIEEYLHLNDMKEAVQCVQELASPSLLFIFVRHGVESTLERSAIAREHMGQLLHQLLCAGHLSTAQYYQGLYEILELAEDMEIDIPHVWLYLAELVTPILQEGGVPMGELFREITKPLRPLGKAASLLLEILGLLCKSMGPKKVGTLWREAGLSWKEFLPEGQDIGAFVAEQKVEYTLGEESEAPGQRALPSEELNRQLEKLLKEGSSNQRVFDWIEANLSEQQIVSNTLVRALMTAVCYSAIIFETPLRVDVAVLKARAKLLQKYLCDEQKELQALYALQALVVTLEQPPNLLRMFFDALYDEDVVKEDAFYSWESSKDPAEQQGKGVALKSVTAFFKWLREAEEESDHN
PABP FP inh: PABP poly(A) RNA binding inhibitors, primary screen, biochemical, fluorescence polarization, uHTS; AID 2014, 2009; hit rate 1% among 290,000; inhibition, % at 35 µM;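 also: calls also rest on retests at 20 µM and on dose response follow-up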
PERK inh: block of dimerizer-induced PERK translation repression, primary screen, PERK inhibitor project, CHO PERK-DD cells, SEAP luminescence, HTS; Eukaryotic translation initiation factor 2-alpha kinase 3 (Homo sapiens), Q9NZJ5; CHO PERK-DD fusion, SEAP luminescence translation reporter; inhibition, % at 5.6 µM; hit rate 0.17% among 220,000; AID 1416, 2008;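 active = inhibition above the mean inhibition of all tested compounds plus 3 SD, set separately per screening campaign, cut at about 2.9% in these data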;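 also: PERK kinase domain activated by AP20187 dimerizer at 100 nM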
Of the large screens only hits and unclear results are named; the others gave an inactive call; [ ] = dose if it differs, or a comment. Unless noted, no rule for the calls is given here.

COc1ccccc1NC(=O)CCN1CCN(C)CC1	none
CCOc1ccc(NC(=S)c2ccc3ccccc3n2)cc1	none (no result: eIF4E 4G PPI, PERK inh)
O=[N+]([O-])c1ccc(-c2ccc(/C=N/c3c(-c4ccco4)nc4ccccn34)o2)c(Cl)c1	none (no result: PABP1 MLLE inh)
O=C(Nc1ccncc1)Nc1cccc(Cl)c1	none (no result: eIF4E 4G PPI, PERK inh)
COc1cc(C(=O)Nc2nnc(SC)s2)c([N+](=O)[O-])cc1OC	none
Cc1c(NC(=O)C(C)OC(=O)/C=C/c2ccco2)c(=O)n(-c2ccccc2)n1C (stereo not drawn)	eIF4H FP inh 78, PABP FP inh 2.8
CC(C)Oc1ccc(S(=O)(=O)N2CCOCC2)cc1NC(=O)CN1C(=O)c2ccccc2C1=O	none (no result: eIF4H FP inh, eIF4E 4G PPI, PABP FP inh, PERK inh)
O=[N+]([O-])c1ccc(Cl)c(-c2ccc(/C=N/c3c(-c4ccco4)nc4ccccn34)o2)c1	eIF4H FP inh inconclusive, PABP FP inh 74
CCn1c(=N)c(S(=O)(=O)c2ccc(C)cc2)cc2c(=O)n3ccccc3nc21	none (no result: PABP1 MLLE inh)
Cc1ccc2oc(-c3ccco3)cc(=O)c2c1	none
O=C(CCN1C(=O)/C(=C/c2ccco2)SC1=S)Nc1ccc(C(=O)O)c(O)c1	eIF4H FP inh 86, PABP FP inh 84 (no result: eIF4E 4G PPI, PERK inh)
O=C(Cn1cnc2c(cnn2-c2ccc(F)cc2)c1=O)NCc1ccco1	none
Cn1c(=O)c2ccccc2n(Cc2ccccc2F)c1=O	none
Cc1ccc(S(=O)(=O)N2CCC(C(=O)N[C@@H](C)C(=O)NC3CCS(=O)(=O)C3)CC2)cc1 (stereo partly drawn)	none (no result: PABP1 MLLE inh)
CC1CCc2c(sc(NC(=O)c3ccc(Cn4cc([N+](=O)[O-])cn4)o3)c2C#N)C1 (stereo not drawn)	eIF4H FP inh 76, PABP FP inh 22
Cc1cc(C)nc(NN2C(=O)/C(=C/c3ccc(O)cc3)SC2=S)n1	eIF4H FP inh inconclusive, PABP FP inh 76
O=C(CSc1nc2cc(Cl)ccc2s1)c1cc2ccccc2o1	eIF4H FP inh 45, PABP FP inh 81
Cn1c(=O)n(C)c2cc([N+](=O)[O-])c(N3CCN(C(=O)c4cccc(F)c4)CC3)cc21	none
Cc1ccc(S(=O)(=O)N(CC(=O)NCCSCc2ccco2)c2ccc(F)cc2)cc1	PERK inh 3.2 (no result: PABP1 MLLE inh)
Cc1[nH]nc2c1C(c1ccco1)C(C#N)=C(N)O2 (stereo not drawn)	none
N#C/C(C(=O)N1CCCCC1)=C1/N=C(N)c2ccccc21	none
CC(=O)c1nnn(-c2ccc([N+](=O)[O-])cc2)c1C	eIF4H FP inh active
COc1ccc(O)c(/C=N/NC(=S)Nc2cccc(S(=O)(=O)N(C)C)c2)c1	none
CCOC(=O)c1c(-c2ccc(C)o2)csc1N	eIF4H FP inh 52, PABP FP inh 68
Cc1cc2cc(CNC(=O)c3ccc(S(=O)(=O)N4CCCCC4)cc3)ccc2n1C	PABP1 MLLE inh 49
Cc1ccc(-c2nn(-c3ccccc3)cc2C2CC(c3ccccc3)=NN2C(=O)CCC(=O)O)cc1 (stereo not drawn)	none
CC1=CC(C)(C)[N+](C)(C)c2ccc(C)cc21	PABP FP inh 59
Cc1ccc(NC(=S)N(CCCN2CCN(C)CC2)Cc2cccs2)cc1C	PABP FP inh 106
CCOC(=O)C1CCCN(C2CC(=O)N(c3ccc(NC(C)=O)cc3)C2=O)C1 (stereo not drawn)	none
CCOC(=O)C(C)Sc1ccc2nnc(-c3ccc(F)cc3)n2n1 (stereo not drawn)	eIF4E 4G PPI 51
C=CCn1c(NC(=O)c2ccc(Br)o2)c(S(=O)(=O)c2ccccc2)c2nc3ccccc3nc21	eIF4H FP inh inconclusive, PABP FP inh 55.3
Cc1cc(C)n(CCCNC(=O)C2CCC(=O)N(CCc3ccc(Cl)cc3)C2)n1 (stereo not drawn)	none (no result: eIF4E 4G PPI, PERK inh)
Cc1ccc(OCC(=O)N2CCN(S(=O)(=O)c3ccccc3)CC2)c([N+](=O)[O-])n1	eIF4H FP inh inconclusive, PABP FP inh 104
COc1ccc(C(=O)N2CCCC(CCC(=O)N3CCN(c4ccccn4)CC3)C2)cc1 (stereo not drawn)	none (no result: eIF4E 4G PPI, PERK inh)
Cc1ccc(NC(=O)CN2C(=O)S/C(=C/c3ccc(-c4cc(C(=O)O)ccc4C)o3)C2=O)cc1C	eIF4E 4G PPI 40.0, PABP FP inh 54.4
COc1ccc(CCNC(=O)c2cc(-c3ccco3)nc3ccccc23)cc1	eIF4H FP inh 75, PABP FP inh 48 (no result: PABP1 MLLE inh, eIF4E 4G PPI, PERK inh)
Cc1ccc(C(=O)N/C(=C/c2ccco2)C(=O)OCN2C(=O)c3ccccc3C2=O)cc1	eIF4H FP inh 79
Cc1c(CC(=O)N[C@@H](C)C(=O)O)c(=O)oc2c(C)c3occ(-c4ccccc4)c3cc12	none (no result: eIF4E 4G PPI, PERK inh)
O=C(CN1C(=O)S/C(=C\c2ccccc2)C1=O)NCCCn1ccnc1	PABP1 MLLE inh 43 (no result: eIF4E 4G PPI, PERK inh)
COC(=O)C(N)Cc1ccc(O)c(O)c1 (stereo not drawn)	none
O=C1CC(c2ccccc2)CC(=O)C1=CN1CCCC1 (stereo not drawn)	none
COc1ccc(NC(=S)NC(C)Cc2cccs2)cc1 (stereo not drawn)	eIF4H FP inh 108, PABP FP inh 9.7
CC(=O)NNC(=O)CN1C(=O)/C(=C/c2ccccc2)SC1=S	PABP1 MLLE inh 50
O=C(CSc1n[nH]c(-c2ccccn2)n1)Nc1ccccc1F	none (no result: eIF4E 4G PPI, PERK inh)
N#Cc1c(=O)c2nc(NCCCO)ncc2n2c(=O)c3ccccc3[nH]c12	eIF4H FP inh 78, PABP FP inh 35
COc1ccc(CCNC(=O)c2cc3c(=O)n4cccc(C)c4nc3n(Cc3ccco3)c2=N)cc1OC	eIF4H FP inh 63 (no result: eIF4E 4G PPI, PERK inh)
O=C(COC(=O)CCCOc1ccc(Cl)cc1Cl)Nc1cccc(Cl)c1	none
CCOC(=O)c1sc2nc3c(SCC(=O)O)cc(C(=O)c4cc(F)ccc4O)cn3c(=O)c2c1C	none
O=C(CCCN1C(=O)/C(=C/c2ccco2)SC1=S)Nc1ccccc1C(=O)O	eIF4H FP inh 100, PABP FP inh 84
CCOc1cccc(=O)c2c(C)n(CC(=O)c3ccccc3)c(C)c12	none
O=C(c1ccc(Cl)cc1)C1CCN(C(=O)NC2CCCCC2)CC1	none
O=C1/C(=C/c2ccco2)SC(=S)N1CC1CCCO1 (stereo not drawn)	eIF4H FP inh 74
Cc1ccccc1-n1c(SCC(=O)c2cc(C)n(C)c2C)nnc1-c1cccnc1	none
C=CCn1c(SCC(=O)c2cc(C)n(C)c2C)nnc1-c1ccncc1	eIF4H FP inh 83
CC(CS(=O)(=O)c1cccc2cccnc12)N1CCCCC1 (stereo not drawn)	eIF4H FP inh 53.1, PABP FP inh 78.6
COC(=S)N/C(=N\S(=O)(=O)c1ccc(Cl)cc1)c1ccccc1	none (no result: eIF4E 4G PPI, PERK inh)
Cc1ccc(C)c(NC(=S)NNC(=O)c2csc(C)c2C)c1	none
OC(CN1CCNCC1)Cn1ccc2ccccc21 (stereo not drawn)	none (no result: PABP1 MLLE inh, eIF4E 4G PPI, PERK inh)
Cc1cc2cc(CNC(=O)C(C)Oc3ccccc3)ccc2n1C (stereo not drawn)	PABP FP inh 24
CCC(c1nnnn1Cc1ccc(F)cc1)N(CCCO)Cc1cc2cc3c(cc2[nH]c1=O)OCO3 (stereo not drawn)	PABP1 MLLE inh 45
COc1ccc(NS(=O)(=O)c2cccc(NC(=O)CCC(=O)c3cccs3)c2)cc1	none

High-throughput results deposited in PubChem BioAssay by several laboratories.
